# From ChEMBL document CHEMBL4513216, “Probing the Open Global Health Chemical Diversity Library for Multistage-Active Starting Points for Next-Generation Antimalarials” (ACS Infect Dis, 2020)
# Hit rate of the full screen: of about 69,000 compounds, about 8,600 (12%) showed an effect of 50% or more. What follows is part of a selection rich in strong results, with near analogues and random picks from the rest.
# System: Plasmodium berghei
# Assay: Screen against P. berghei liver stage (PbLuc), transformed with Luciferase, at 10uM
# Assay type: functional, HepG2
# Settings: tested at 10 uM
row,SMILES,INHIBITION [%]
1,CN(Cc1noc2c1CCCC2)C(=O)Nc1ccc2oc(=O)n(C)c2c1,36.4
2,CC(CC#N)n1ccc(C(F)(F)F)n1 (centres undefined),-6.3
3,O=C(NCC1CC1)c1cc2c(s1)CCN2C(=O)c1cccnc1,-26.1
4,COc1ccc(C(=O)N(C)Cc2nnc3ccccn23)cc1,-35.7
5,CC(CC#N)N(C)Cc1ccccc1F (centres undefined),30.9
6,Cc1cc(N2CCC(CC(N)=O)CC2)nc(-c2ccncc2)n1,16.1
7,O=S(=O)(c1cccnc1)N1C[C@@H]2COC[C@]2(CN2CCOCC2)C1,55.5
8,COCCN1CCN(Cc2cccnc2)[C@H]2CS(=O)(=O)C[C@H]21,43
9,CCn1ccnc1CN1CCCC(CO)(Cc2cccc(Cl)c2)C1 (centres undefined),79.3
10,CC(C)N1CCC(c2nc3ccc(-c4ccnn4C)cn3n2)CC1,8.52
11,Cc1noc(C)c1C(=O)N[C@@H]1CCC[C@@H](Oc2ccccc2)[C@@H]1O,17.39
12,Cn1cc(C(O)CNC(=O)Nc2cc(F)ccc2-n2cccn2)cn1 (centres undefined),23.4
13,Cc1cc(C(F)(F)F)nn1CCNC(=O)C(C)n1ccnc1C(C)C (centres undefined),85.5
14,COCCN(CC1CC1)c1nc(CCN)nc2ccccc12,16.2
15,Cc1nc(N2CCC3(CCCN(CC4CC4)C3=O)C2)c2sccc2n1 (centres undefined),82.9
16,NC(=O)C1CCCN(Cc2c(-c3ccco3)[nH]c3ncccc23)C1 (centres undefined),61.4
17,CCN(CC1COc2ccccc2O1)C(=O)NCCCn1cncn1 (centres undefined),10.17
18,CCCn1nc(C2CCNCC2)n(Cc2ccccc2)c1=O,26.8
19,CC(CN1CCCC1=O)NC(=O)c1cc(=O)[nH]c2ccc(Cl)cc12 (centres undefined),35.4
20,O=C(C1CCC1)N1C[C@@H](c2ccsc2)[C@@H]2CN(C3CCCC3)CC[C@@H]21,5.34
21,CC(=O)N1CCC(c2cncc(Cl)n2)CC1,1.62
22,CC(Cc1cccc(F)c1)NCc1cnc(N2CCN(C)CC2)nc1 (centres undefined),23.2
23,CC(CNS(N)(=O)=O)Oc1cccc(Cl)c1 (centres undefined),14.9
24,Cn1c(CCNC(=O)Nc2cn[nH]c2)nc2ccc(F)cc21,-5.52
25,CCN(CC1CCOC1)C(=O)c1cc(OC)c2c(c1)OCCO2 (centres undefined),30.9
26,Cc1cc(C)nc(Nc2cccc(C3CCCN(CC4CC4)C3)n2)n1 (centres undefined),47.2
27,c1cncc(-c2noc(CN3CCCC3Cn3cccn3)n2)c1 (centres undefined),-9.37
28,COC(=O)c1ccc(N2CCC(c3ccccc3)CC2)nn1,-18.5
29,Cc1cc(S(=O)(=O)NC(=O)CCc2cncc(F)c2)c(C)s1,24.3
